Our source for the Potency values is PubChem BioAssay (NCATS).

Results filed as inconclusive are left out. A call without a number means that no potency is given here. Active and inactive are the calls of the source. Calls come from the whole dose curve; as a rule, active = well fitted inhibition curve with a large enough effect; inconclusive = small, poorly fitted or top-dose-only effect; inactive = flat fitted curve, though single readings scatter.

The assay deals with Calcium and integrin-binding protein 1 (Homo sapiens) (UniProt Q99828). In words: Primary qHTS for Identification of Calcium Integrin Binding Protein 1 (CIB1) Competitor (AID 1508620). Note: top concentration of the series differs between compounds. The conditions noted are these: CIB1-GST / FITC-alphaIIb peptide fluorescence polarization; series mostly up to 114 µM. The gist of the method: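 Fluorescence polarization competition: GST-tagged CIB1 (1 uM final) preincubated with compound 15 min at room temperature, then FITC-labelled alphaIIb peptide (100 nM final) added. After 15 min at room temperature, polarization read at Ex 480/Em 540.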
Sequence of Calcium and integrin-binding protein 1 (Homo sapiens) (Q99828 whole entry, looked up): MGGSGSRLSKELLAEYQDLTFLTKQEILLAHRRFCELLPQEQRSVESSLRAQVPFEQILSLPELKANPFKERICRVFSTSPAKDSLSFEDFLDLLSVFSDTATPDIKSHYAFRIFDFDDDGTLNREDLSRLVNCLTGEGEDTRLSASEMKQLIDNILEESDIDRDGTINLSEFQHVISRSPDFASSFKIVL
In general terms: qHTS replaces the single test concentration by a dilution series.
In the case of `COc1ccc(-c2csc(N3CCC(C(N)=O)CC3)n2)cc1`, the Potency entry is “inactive”.

As to `COc1cccc(C2c3c(ncn(-c4ccccc4-c4ccccc4)c3=N)Oc3ccc4ccccc4c32)c1` (configuration not stated), the Potency result is “inactive”.

Take `O=c1c2ccccc2nc2sc(Nc3cccc(N4CCNCC4)c3)nn12`: the Potency entry is “inactive”.

For the molecule `N#Cc1c(-c2cc(C(F)(F)F)cc(C(F)(F)F)c2)no[n+]1[O-]`, the Potency entry was “inactive”.

In the case of `N#Cc1nc(Nc2cc(F)cc(F)c2)nc(Nc2cc(F)cc(F)c2)n1`, the Potency result was “inactive”.

On to `O=[S+]([O-])(c1c(F)cccc1F)N1CCN([S+](=O)([O-])c2csc3ccccc23)CC1`, for which the Potency result was “inactive”.

On to `Cc1cc2c(s1)c1cnn(Cc3ccc(C(C)(C)C)cc3)c(=O)c1n2C`, for which the Potency entry is “inactive”.

In the case of `Cc1ccc(C)c(OCCn2c(CCNC(=O)C3CCCCC3)nc3ccccc32)c1`, the Potency result is “inactive”.

`CN(C)C(=O)c1cccc(-c2csc(N3CCC(C(N)=O)CC3)n2)c1`: the Potency entry is “inactive”.

Regarding `Cc1ccc2c(c1)/C(=C\c1cc(Cl)c(O)c(Cl)c1)C(=O)N2`, the Potency entry was “inactive”.

For `COc1cccc(-c2ccc3ncnc(NCc4cc(C)cs4)c3c2)c1`, the Potency result is “inactive”.

In the case of `Cn1nnnc1Sc1ncnc2scc(-c3cccc(Br)c3)c12`, the Potency entry was “inactive”.

For the molecule `COc1cc(F)c(S(=O)(=O)N2CCN(S(=O)(=O)c3cccs3)CC2)c(F)c1`, the Potency result was “inactive”.

As for `NC(=O)c1c(NC(=O)c2ccncn2)sc2c1CCCC2`, the Potency entry is “inactive”.

Regarding `Cc1ccc(OCCn2c(CCNC(=O)c3cc(N)ccc3N)nc3ccccc32)cc1`, the Potency entry was “inactive”.

As to `O=C(OCC#CCSc1nnc(-c2ccco2)o1)c1ccc(F)cc1`, the Potency entry was “inactive”.

As for `N=c1c2c(ccn1CCCc1ccccc1)Oc1ccc3ccccc3c1C2c1ccccc1` (configuration not stated), the Potency result is “inactive”.
